Pin1 inh: qHTS Assay to Find Inhibitors of Pin1; Peptidyl-prolyl cis-trans isomerase NIMA-interacting 1 (Homo sapiens), Q13526; Pin1 FP peptide displacement, HiFluor488, 10 min; Potency, µM (doses to about 115 µM), for inactives: top-dose activity, negative = inhibition, most hits filed as inhibitors; 390,000 compounds, 0.009% hits; AID 504891, 2011; active = well fitted inhibition curve with a large enough effect in the polarisation, with a control signal flat, not every such curve was filed as active; inconclusive = small, poorly fitted or top-dose-only effect, or effect the other way, or a change in a side signal; inactive = no such curve, though single readings can be large or run the other way; the % refers to the polarisation; note: potency is the fitted concentration of half-maximal effect; % is set by controls: 0 for no effect and ±100 for the full control effect
ClpP mod: qHTS Assay for Activators of ClpP; AID 651965, 2013; Potency, µM (highest dose often 57.5 µM), inactives show at the highest dose activity change, negative = active; 340,000 compounds, 1.9% hits; purified B. subtilis ClpP, FRET peptide cleavage, 20 min; active = well fitted falling curve with a large enough effect; inconclusive = small, poorly fitted or top-dose-only effect; inactive = no such curve, though single readings can be large or run the other way; note: potency is the fitted concentration of half-maximal effect; the source files actives as falling curves though it sought activators and does not explain the sign; nearly all actives have a fitted effect of over 65% in size
Target sequence (P80244 whole entry, looked up): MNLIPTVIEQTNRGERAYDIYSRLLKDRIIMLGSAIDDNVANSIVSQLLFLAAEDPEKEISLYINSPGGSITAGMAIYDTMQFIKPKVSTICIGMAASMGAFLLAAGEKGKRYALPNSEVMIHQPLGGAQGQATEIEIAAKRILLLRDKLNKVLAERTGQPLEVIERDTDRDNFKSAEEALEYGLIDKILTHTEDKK
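ClpP 10 microg/mL final, pH 8 Tris/KCl buffer with BSA, glycerol, Tween-20; compound pinned in; FRET-FV substrate; RT 20 min; Ex320/Em430; ΔFRET vs ADEP 5.8 microM, DMSO, no enzyme.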
IL-2 act: qHTS of IL-2 Activators | activation, % (series mostly up to about 46 µM) | AID 652025, 2013 | 360,000 compounds, 0.065% hits | IL-2 activation reporter assay, cell-based qHTS; stimulated with anti-CD3/CD4/CD28 beads; in transgenic mouse T cells; in the data active = activation above about 50%; inconclusive = mostly about 30% to 49%; note: 0% is about no effect
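First, unstimulated transgenic mouse T cells were exposed to compound for 60 min. Next, anti-CD3/anti-CD4-coated beads with anti-CD28 were added. Finally, after 18 h at 37 degrees C, EGFP and DsRed were imaged.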
PKM2 activator: qHTS Assay for Activators of Human Muscle isoform 2 Pyruvate Kinase. purified PKM2, Kinase-Glo ATP luminescence, activation; response scale: 0% is enzyme alone, no compound. Potency, µM (series often up to 57.5 µM), for the others: at the highest dose activation, usual class: activators. 260,000 compounds, 0.34% hits; note: potency is the fitted concentration of half-maximal effect; % is set by controls: 0 for no effect and ±100 for the full control effect; nearly all actives have a fitted effect of over 55% in size
Target sequence (P14618 whole entry, looked up, canonical isoform): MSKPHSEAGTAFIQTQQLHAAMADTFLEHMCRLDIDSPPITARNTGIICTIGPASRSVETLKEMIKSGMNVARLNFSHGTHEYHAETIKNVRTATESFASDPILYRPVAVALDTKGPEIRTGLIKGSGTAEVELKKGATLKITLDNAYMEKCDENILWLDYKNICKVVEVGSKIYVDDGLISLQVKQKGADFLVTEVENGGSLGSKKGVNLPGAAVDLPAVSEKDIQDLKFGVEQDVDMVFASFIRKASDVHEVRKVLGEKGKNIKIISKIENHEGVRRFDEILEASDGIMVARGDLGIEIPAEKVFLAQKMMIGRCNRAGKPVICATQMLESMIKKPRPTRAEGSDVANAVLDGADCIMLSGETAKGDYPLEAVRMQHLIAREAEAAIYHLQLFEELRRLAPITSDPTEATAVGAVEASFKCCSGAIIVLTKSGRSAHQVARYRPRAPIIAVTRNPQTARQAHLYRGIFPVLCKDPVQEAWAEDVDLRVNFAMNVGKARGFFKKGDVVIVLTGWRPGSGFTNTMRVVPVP
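hPK-M2, >95% pure; 0.1 mM ADP / 0.5 mM PEP final; imidazole pH7.2 buffer w/ 7 mM MgCl2, 50 mM KCl; 1 h RT; Kinase-Glo lum. Intermediate enzyme activity for dual inhibitor/activator qHTS.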
Integrin act MD: qHTS for Activators of Integrin-Mediated Alleviation for Muscular Dystrophy. alpha7betagal myoblasts, beta-gal FDG fluorescence, 48 h. Potency, µM (doses to about 38.3 µM), for the others: at the top dose activation, hits mostly activators. 350,000 compounds, 0.064% hits;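 note: potency is the fitted concentration of half-maximal effect; 100% = response of the positive control SU9516; nearly all actives have a fitted effect of over 60% in size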
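alpha7betagal+/- myoblasts (passage 13, 250/well) treated 48 h at 37C with compounds at 1:260 dilution of DMSO stock. Lysed, then beta-galactosidase activity read as FDG fluorescence (ex 480/em 540) after 30 min, with pre-read for autofluorescence.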
USP2a block: qHTS Assay for Inhibitors of Ubiquitin-specific Protease USP2a Using CHOP2 as the Reporter; Ubiquitin carboxyl-terminal hydrolase 2 (Homo sapiens), O75604; USP2 core, Ub-CHOP2 coupled fluorogenic reporter, 485/531; Potency, µM (top dose mostly 38.3 µM), without a hit: at the highest dose activity change, negative = inhibition, actives largely listed as inhibitors; 330,000 compounds, 0.01% hits; AID 463254, 2010;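 note: potency is the fitted concentration of half-maximal effect; plate controls were DMSO wells for no effect and full inhibition by NEM control for full effect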
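Deubiquitinase activity read as fluorescence (485/531 nm) after Ub-CHOP2 cleavage activates the enterokinase reporter on its substrate; USP2 core 10nM, Ub-CHOP2 and substrate 25nM each, 30min compound preincubation then 60min RT; data normalized to NEM, curves fitted.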
* marks the source's active call; other numbers are inactive results; ? = inconclusive; / = no result given; [ ] = another dose, or the depositor's remark. Hits are enriched below; roughly 1.9% of the tested compounds scored in any of these assays. Unless noted, calls come from the whole dose curve; as a rule, active = well fitted curve in the direction sought with a large enough effect; inconclusive = small, poorly fitted or top-dose-only effect, or another doubt; inactive = no such curve, though single readings can be large; an effect the other way counts as inactive or inconclusive.

SMILES	Pin1 inh	ClpP mod	IL-2 act	PKM2 activator	Integrin act MD	USP2a block
CCCCc1nc2c(c3c1C[C@H](C)OC3)CN(C(=O)Cc1cccc(OC)c1)CC2	/	/	/	-2.0%[11.5 µM]	/	/
CN(C)C=NC(=O)c1ccc(N2CCN(c3ncc(C(F)(F)F)cc3Cl)CC2)cc1	1.0%	25.1µM*	-0.3	-4.3%	-22.9%	/
CCN(CC)C(=O)CSc1nc2ncc(Br)cc2[nH]1	-5.0%	-3.3%	1.3	1.9%	-0.6%	0.1%
COC(=O)C1=C[C@@H](C(=O)OC)C2C3=C(C(=O)[C@@]2(C)NC(=O)c2ccccc2)[C@H](C)n2c(=O)n(-c4ccccc4)c(=O)n2[C@@H]3C1 (stereo not given in full)	-5.6%	/	/	/	/	/
CC1CC=CC2C1C(=O)N(Cc1ccccc1)C2c1ccc(/C=C/c2ccccc2)cc1F (stereo not given)	10.8%	/	/	/	/	/
CCOc1ccc2c(C)nc(NC3=NC(C)(C)C=C(C)N3)nc2c1	1.7%	3.98µM*	3.6	-2.0%	-32.3%	0.7%
Cc1ccc(CNC(=O)COC(=O)c2ccccc2OCC(=O)Nc2ccc(Br)cc2)cc1	/	2.6%	/	/	/	/
CCOc1ccc(-c2cc(C(=O)O)c3ccccc3n2)cc1	-5.3%	35.5µM*	-2.8	-5.5%	7.9%	0.5%
O=C(C[n+]1ccnc2ccccc21)c1ccc(Br)cc1	/	1.2%	/	/	/	/
Cc1ccc(-n2ncc3c(NCCc4ccccc4)ncnc32)cc1Cl	3.7%	31.6µM*	/	/	/	/
COc1ccc(CN(Cc2ccccc2)C(=O)c2ccncc2)cc1COc1ccc(NC(C)=O)cc1	-7.7%	1.4%	/	/	/	/
CCOc1cccc2sc(N3CCN(C(=O)c4ccc5ncsc5c4)CC3)nc12	-2.4%	22.4µM*	0.7	/	3.6%	2.2%
CCCCCNCC(=O)Nc1cccc(C(=O)Nc2cccc(C(F)(F)F)c2)c1	4.6%	28.2µM*	-3.1	-11.5%	-51.2%	-4.9%
COc1cc2c(NC3CCN(C(C)C)CC3)nc(N3CCCN(C)CC3)nc2cc1OCCOCCN(C)C	/	4.3%	/	/	/	/
CCCN1CNc2c(c(=O)[nH]c(=S)n2CCc2cc(Cl)cc(Cl)c2)C1	11.3%	-1.5%	/	/	/	/
CC(C)c1nc(N2CCN(C(=O)c3ccccc3)CC2)c(C#N)c2c1COC(C)(C)C2	-4.2%	28.2µM*	-0.1	-1.0%	-14.4%	0.1%
CC(C)OC(=O)c1c(NC(=O)c2cc3nc(-c4ccccc4)cc(C(F)(F)F)n3n2)sc2c1CCCC2	-11.8%	-11.7%	/	/	/	/
Cc1c(O)ccc2c3c(c(=O)oc12)CCC(C)C3 (stereo not given)	-9.8%	25.1µM*	0.6	3.0%	3.7%	-1.0%
CC(C)c1ccc(Nc2ncnc3onc(-c4ccc(F)cc4)c23)cc1	-7.2%	22.4µM*	/	/	/	/
CCn1nnc(NC(=O)c2cccc(-c3cc4ccccc4oc3=O)c2)n1	6.2%	14.1µM*	-0.2	-3.6%	-24.7%	-3.2%
O=C(CSc1ccc(C(F)(F)F)cc1[N+](=O)[O-])Nc1ccc2ccccc2c1	-0.5%	28.2µM*	0.6	-1.5%	22.4%	1.2%
CSc1ccc(-c2nc(CSCC(=O)NCCCN3CCOCC3)c(C)o2)cc1	-10.8%	35.5µM*	-1.7	-2.9%	-13.2%	3.1%
CCn1cnc2cc(NCc3cccc(OC)c3O)ccc21	-0.8%	31.6µM*	-1.8	-8.2%	2.8%	3.6%
COc1ccc(N2C(=O)CC(Sc3ccccc3C(=O)O)C2=O)c([N+](=O)[O-])c1 (stereo not given)	-2.9%	-0.8%	-2.3	20µM*	-12.6%	-1.1%
COc1cc2nc(N3CCCN(C)CC3)nc(N3CCN(C)CC3)c2cc1OC	/	3.8%	/	/	/	/
SMILES	Pin1 inh	ClpP mod	IL-2 act	PKM2 activator	Integrin act MD	USP2a block
CCOC(=O)c1c(NC(=O)c2cc3nc(-c4ccc(OC)cc4)cc(C(F)(F)F)n3n2)sc2c1CCC(C)C2 (stereo not given)	-8.2%	31.6µM*	/	/	/	/
CC(=O)N1CCN(c2cccc(Nc3nn4c(=O)c5ccccc5nc4s3)c2)CC1	0.5%	/	/	/	/	/
COc1ccc(Br)cc1S(=O)(=O)N1CCN(S(=O)(=O)c2ccc3c(c2)OCCO3)CC1	13.9%	/	/	/	/	/
Nc1ccc(C(=O)OCC(=O)Nc2ccc([N+](=O)[O-])cc2C(F)(F)F)cc1	-4.4%	22.4µM*	-1.0	-2.3%	12.5%	5.3%
CNc1ccc(C=C2C=CC=C2)cc1	/	-2.6%	/	/	/	/
CCOc1ccc(NC(=O)CSc2ncn[nH]2)c([N+](=O)[O-])c1	-4.0%	0.9%	-0.1	15.8µM*	27.8%	1.7%
O=C([C@@H]1CC=C[C@@H]2CCN(C3CC3)C(=O)[C@@H]21)N1CCOCC1	/	0.1%	/	/	/	/
O=[S+]([O-])(c1ccc2nsnc2c1)N1CCN([S+](=O)([O-])c2c(F)cccc2F)CC1	-0.9%	/	/	/	/	/
Cc1ccc(-n2nc(CO)c(C(=O)NCc3cccs3)n2)cc1	-1.9%	?	/	/	/	/
CCOc1ncccc1C(=O)OCC(=O)Nc1ccc(-c2nc3ccc(C)cc3s2)cc1	33.2%	3.55µM*	-0.1	-3.6%	17.4%	-0.7%
O=S(=O)(c1cccnc1)N1CCN(c2nc(-c3cccs3)nc3ccccc23)CC1	5.8%	31.6µM*	/	/	/	/
COc1ccc(CNC(=O)c2cc3cccc4c3n2CC(C)S4)c(OC)c1 (stereo not given)	11.5%	14.1µM*	/	/	/	/
Cc1cc2n(n1)C(c1c[nH]c3ccccc13)Nc1ccccc1-2 (stereo not given)	-0.1%	22.4µM*	-0.3	-1.0%	-11.5%	2.2%
C#C[C@]1(O)CCC2C3CCC4=CC(=O)CC[C@@H]4C3CC[C@@]21C (stereo not given in full)	3.3%	3.7%	-0.2	5.9%	/	1.5%
C/C(Cc1ccccc1)=N\NC(=O)C1CCCCC1	1.8%	28.2µM*	0.3	-3.0%	-2.5%	1.9%
C[N+]1(CC(=O)c2cccc([N+](=O)[O-])c2)CCOCC1	/	0.2%	/	/	/	/
CN(C(=O)COc1ncnc2ccccc12)C1CCCCC1	-0.5%	22.4µM*	0.0	/	-8.9%	5.8%
N#Cc1c(/N=C/c2ccc(-c3ccccc3C(=O)O)o2)sc2c1CCCC2	13.6%	-1.0%	-4.2	/	4.9%	2.5%
C=CCn1c(SCC(=O)Nc2ccc(-c3nc4ccc(C)cc4s3)cc2)nnc1-c1ccccc1	98.5%	15.8µM*	1.2	-9.0%	17.6%	2.0%
CC1=C(C#N)C(c2cccnc2)C2=C(CCCC2=O)N1 (stereo not given)	-2.1%	8.91µM*	1.4	6.2%	5.9%	-0.2%

Screening data (PubChem)
